# Bioassay records as filed in PubChem.
# Hits are enriched below; roughly 19% of the tested compounds scored in any of these assays.
# IL-1B inflam inh – blocks inflammasome-driven IL-1 beta release; activity change, % at 57.5 µM; 4.7% of 360,000 active; THP-1 LPS/ATP IL-1B secretion, AlphaLISA, 16 h; stronger effect = lower value; AID 743279; in the data active = activity change below about -50%; inconclusive = mostly about -30% to -49%
#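 THP-1 cells pretreated 1 hr with compounds (up to 57.5 uM final), then stimulated with LPS (250 ng/mL final) plus ATP (1.25 mM final); secreted IL-1B measured by AlphaLISA after 16 hr, decreased signal indicating inhibition.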
# TDP1 cell CPT – growth inhibition of DT40 Tdp1-/-;hTDP1 cells with camptothecin (screen for TDP1 inhibitors); 12% of 420,000 active; AID 686979; Potency, µM (series often up to 46.2 µM), for the others: at the highest dose activity change, negative = growth inhibition, hits mostly inhibitors; chicken DT40 Tdp1-/-;hTDP1 cells + 20 nM CPT, ATP luminescence, 48 h; note: potency is the fitted concentration of half-maximal effect; nearly all actives have a fitted effect of over 55% in size
#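 Cell growth measured by CellTiter-Glo luminescence after a minimum 48 h, 37 C compound exposure with 20 nM CPT in Tdp1-knockout DT40 cells stably expressing hTDP1, seeded 400/well; qHTS titration format.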
# HT1080 IDH1KD tx – toxicity to HT-1080 IDH1 knockdown cells (counter line); HT-1080 IDH1 knockdown viability, ATP luminescence, 48 h; Potency, µM (highest dose often 46.1 µM), for the others: top-dose activity, negative = toxicity, usual class: cytotoxic; 2% of 360,000 active; AID 686971;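 note: potency is the fitted concentration of half-maximal effect; 0% = DMSO wells and -100% = cell-free medium wells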
#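 CellTiter-Glo luminescence after 48 h compound exposure at 37 degrees C of IDH1-knockdown HT-1080 cells in 5% FBS RPMI. %Activity scaled between DMSO wells and cell-free media wells, with curves fitted and assigned curve classes.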
# HT1080-NT tox – kills 2HG-producing HT-1080-NT fibrosarcoma cells. 1.6% of 360,000 active. Potency, µM (top dose mostly 46.1 µM), without a hit: top-dose activity, negative = less viability, actives largely listed as cytotoxic. HT-1080-NT fibrosarcoma viability, CellTiter-Glo ATP luminescence, 48 h. AID 686970;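 note: NT is the 2HG producing partner of a matched IDH1 knockdown line; potency is the fitted concentration of half-maximal effect; 0% = DMSO-treated cells and -100% = media-only wells without cells; nearly all actives have a fitted effect of over 55% in size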
#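 Compounds were tested in concentration-response format on HT-1080-NT cells for 48 hours at 37 degrees C. Cell viability came from CellTiter-Glo luminescence; curves were classified by r2, response magnitude and activity.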
# DT40 TDP1 no CPT – qHTS for Inhibitors of human tyrosyl-DNA phosphodiesterase 1 (TDP1): qHTS in cells in absence of CPT. DT40 Tdp1-/- hTDP1 cells, no CPT, ATP luminescence, 48 h. Potency, µM (highest dose often 46.2 µM), for inactives: at the top dose activity change, negative = growth inhibition, actives largely listed as inhibitors. 15% of 420,000 active; note: potency is the fitted concentration of half-maximal effect; nearly all actives have a fitted effect of over 55% in size
#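 Camptothecin absent (DMSO only). Human TDP1-complemented DT40 knockout cells, 400 cells/well, 37 °C for minimum 48 hr; ATP measured via CellTiter-Glo, 30 min dark incubation, luminescence.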
# * marks the source's active call; other numbers are inactive results; ? = inconclusive; · = no result given; ! = a repeat was not active; [ ] = another dose, or the depositor's remark. Unless noted, calls come from the whole dose curve; as a rule, active = well fitted curve in the direction sought with a large enough effect; inconclusive = small, poorly fitted or top-dose-only effect, or another doubt; inactive = no such curve, though single readings can be large; an effect the other way counts as inactive or inconclusive. Unless noted, % is set by controls: 0 for no effect and ±100 for the full control effect.
SMILES,IL-1B inflam inh,TDP1 cell CPT,HT1080 IDH1KD tx,HT1080-NT tox,DT40 TDP1 no CPT
CC(C)CN1C=C2C(=O)C(C)(OC(=O)CCc3ccccc3)C(=O)C=C2C=C1c1ccc(C#N)cc1 (configuration not stated),-2,21µM*,3%,-1%,18µM*
COc1ccccc1NS(=O)(=O)c1ccc(NC(=O)Cc2cccs2)cc1,0,?,-8%,-7%,?
Nc1cc(=O)[nH]c(SCC(=O)Nc2ccccc2Sc2ccccc2)n1,42,?,-8%,-18%,?
COc1cc(C(=O)Nc2ccc(Cl)c(-c3nc4ncccc4o3)c2)cc(OC)c1OC,·,21µM*,·,·,16µM*
Cc1cc(-c2cccc(Br)c2)c(C#N)c(N)n1,13,-2%,-2%,-4%,-13%
CC(C)(C)C1CCC(=NNc2ccc(S(N)(=O)=O)cc2[N+](=O)[O-])CC1 (configuration not stated),-87*,16µM*,18µM*,?,21µM*
COc1ccc2c(c1)O[C@H](c1ccc3c(c1)OCO3)[C@@H](O)C2=O,-6,21µM*,-11%,0%,?
Cc1cc(OCC(=O)NCCc2c[nH]c3ccccc23)c2c(C)c(C)c(=O)oc2c1,10,?,-4%,1%,?
COc1ccc(-c2c(C(F)(F)F)[nH]n3c(=O)cc(-c4ccccc4)nc23)cc1,·,?,?,4%,?
CC(C)c1ccc(N(CCc2ccccn2)C(=O)C(C)(C)C)cc1,6,16µM*,-4%,-4%,15µM*
CCCCn1nnc(NC(=S)NC(=O)c2ccc(OCC)c([N+](=O)[O-])c2)n1,6,?,6%,-2%,21µM*
Cc1ccc(S(=O)(=O)N2CCN(C(=O)CSC(=S)N3CCCC3)CC2)c(C)c1,6,5.2µM*,0%,-7%,3.3µM*
CC12CCC(=O)N1C(C(=O)N1CCN(S(=O)(=O)c3cccc(C(F)(F)F)c3)CC1)CS2 (configuration not stated),0,-8%,8%,12%,-13%
COc1ccccc1Oc1ccc(S(=O)(=O)N2CCOCC2)cc1S(=O)(=O)N1CCOCC1,-17,8%,0%,2%,-21%
CCc1nc2c(OCCc3cccc(OC)c3)cccn2c1N(C)C(=O)c1cccs1,-1,21µM*,?,?,?
CN(c1ccc(O)cc1)S(=O)(=O)c1ccc2ccccc2c1,-62*,12%,-12%,-21%,?
O=C(CCl)N1CCN(S(=O)(=O)c2ccc3c(c2)CCC3)CC1,-67*,2.3µM*,?,?,0.65µM*
CCOc1ccc(-c2c(=O)n(O)c3ccccc3[n+]2[O-])cc1,-1,?,2%,-2%,13µM*
O=C(c1ccc2nc[nH]c2c1)N1CCc2ccccc2C1,12,2%,17%,5%,-29%
COCCNC(=O)C1(C)CCCN(Cc2ccc(OC)cc2)C1 (configuration not stated),27,-34%,11%,?,-11%
Cc1cn2c(=O)cc(COc3cccc(NC(=O)c4ccccc4Cl)c3)nc2s1,·,?,·,·,13µM*
COc1ccc(NC(=O)CN(c2ccc(C(C)C)cc2)S(=O)(=O)c2c(C)noc2C)cc1OC,19,?,2%,-3%,?
O=c1[nH]c(=S)[nH]c2c1C(c1ccc(F)cc1)OC(CCC(F)(F)F)C2 (configuration not stated),13,0%,13%,9%,-5%
O=C1Nc2ccccc2C1=Nc1ccc2[nH]c3ccccc3c2c1,?,?,8%,1%,-5%
O=C(NC(NC(=S)Nc1ccc(Cl)c(Cl)c1)C(Cl)(Cl)Cl)c1ccco1 (configuration not stated),-63*,21µM*,?,?,18µM*
SMILES,IL-1B inflam inh,TDP1 cell CPT,HT1080 IDH1KD tx,HT1080-NT tox,DT40 TDP1 no CPT
COc1ccccc1CCC(=O)Nc1ccc2c(c1)c(=O)n(C)n2-c1cccs1,67,3.7µM*,?,?,3.7µM*
N=c1n(CCN2CCOCC2)c2ccccc2n1CC(=O)c1cccc([N+](=O)[O-])c1,-2,16µM*,-18%,0%,23µM*
CCN(CC)CCOC(=O)c1ccc(NC(=O)Cn2ncc3c([nH]c4ccc(C)cc43)c2=O)cc1,·,4.1µM*,·,·,3.3µM*
CSCCC(C(=O)Nc1c(C)cccc1C)N(Cc1ccccc1)Cc1ccccc1 (configuration not stated),-24,?,?,?,?
NC(CCc1ccccc1)c1csc(NC(=O)Nc2cccc(Cl)c2)n1 (configuration not stated),-61*,26µM*,?,?,23µM*
CN1N=C(C(=O)N2CCc3c([nH]c4ccccc34)C2c2c(F)cccc2Cl)CCC1=O (configuration not stated),24,-9%,-22%,-15%,-25%
CCOC(=O)c1c(CSc2ccccc2)oc2ccc(O)cc12,4,?,-15%,-19%,21µM*
CC(C)(C)c1nc(SCC(=O)Nc2nc3c(s2)CCCC3)c2ccccc2n1,-4,15µM*,1.4µM*,?,12µM*
CC1=CC2=NC(=O)/C(=C\c3cccn3CCOc3ccc(C)c(C)c3)C(=N)N2O1,-60*,?,-5%,-11%,?
CCN(CC)S(=O)(=O)c1ccc2oc(C(=O)N3CCc4ccccc4C3)c(C)c2c1,-27,?,8%,6%,2.1µM*
O=C(NCCc1ccccc1)c1ccc2c(c1)N(Cc1ccc(F)cc1)C(=O)c1ccccc1S2,·,-24%,·,·,?
COc1cc(NC(=O)NCCn2nnc3cc(S(=O)(=O)N(C)C)ccc32)cc(OC)c1OC,·,-15%,·,·,3%
CC1(C)c2ccccc2N2CC(=O)NC21/C=C/c1ccco1 (configuration not stated),-3,?,6%,1%,23µM*
O=C(CN1CC[n+]2c(-c3ccccc3)csc21)c1ccc(Br)cc1,-54*,2.9µM*,0%,21µM*,2.1µM*
O=C(CC(SCc1ccco1)c1ccc(O)cc1)c1cccs1 (configuration not stated),-52*,?,-4%,-12%,23µM*
